Reference: PubChem BioAssay
Activity calls are given as the source filed them.

Assays:
[1] = molecular target: Albumin (Bos taurus) (UniProt P02769); experiment: bovine serum albumin binders on microarray, profiling panel, artefact control for SMM control protein annotation, biochemical, small-molecule microarray, Alexa647 label, 635/667 nm fluorescence (AID 1118); conditions: BSA-A647 binding, fluorescence 635 nm, higher = more signal;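 further: score merges 667 nm emission intensity and signal-to-noise per printed compound spot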
Chain of Albumin (Bos taurus) (P02769 whole entry, looked up): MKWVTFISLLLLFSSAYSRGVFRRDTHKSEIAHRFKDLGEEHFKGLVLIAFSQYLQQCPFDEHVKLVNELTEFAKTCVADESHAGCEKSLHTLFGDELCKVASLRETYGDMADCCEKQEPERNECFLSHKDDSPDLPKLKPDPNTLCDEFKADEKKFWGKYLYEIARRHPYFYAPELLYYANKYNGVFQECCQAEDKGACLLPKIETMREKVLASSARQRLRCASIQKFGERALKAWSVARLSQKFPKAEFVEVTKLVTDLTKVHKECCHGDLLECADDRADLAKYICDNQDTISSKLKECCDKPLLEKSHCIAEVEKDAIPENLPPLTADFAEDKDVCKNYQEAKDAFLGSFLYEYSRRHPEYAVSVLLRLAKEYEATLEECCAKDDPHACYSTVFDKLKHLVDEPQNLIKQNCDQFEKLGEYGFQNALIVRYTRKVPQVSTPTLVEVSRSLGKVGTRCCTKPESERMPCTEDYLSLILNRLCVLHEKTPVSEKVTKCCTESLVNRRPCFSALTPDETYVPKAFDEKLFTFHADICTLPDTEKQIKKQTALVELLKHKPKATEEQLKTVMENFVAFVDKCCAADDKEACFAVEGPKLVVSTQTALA

[2] = small-molecule microarray binders of probe aXIP, primary screen, biochemical, NeuroSMM set, 635/667 nm fluorescence (AID 1119); conditions: higher = more signal, called active from +8 up or from −8 down;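 further: probe is the protein aXip251-270 applied at 1 µg/mL to compound-printed slides; binding of probe to printed compounds measured as 667 nm fluorescence plus signal to noise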
[3] = small-molecule binders of probe aNOTCH3, primary screen, biochemical, small-molecule microarray, 635/667 nm fluorescence (AID 1120); conditions: higher = more signal;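 further: probe is a biotin-tagged antibody raised against NOTCH3 rather than NOTCH3 protein; score merges spot fluorescence near 667 nm with spot signal to noise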
[4] = small-molecule binders of probe aNOTCH2, primary screen, biochemical, small-molecule microarray, 635/667 nm fluorescence (AID 1121); conditions: higher = more signal;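 further: score merges feature fluorescence read at 667 nm with its signal to noise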
[5] = molecular target: Carbonic anhydrase 2 (Homo sapiens) (UniProt P00918); experiment: CAII small-molecule binders, profiling panel, biochemical, small-molecule microarray, Alexa647-labelled CAII (AID 1122); conditions: CAII-A647 binding fluorescence, higher = more signal
[6] = COS7 lysate on small-molecule microarray, probe aHis, 635 nm (AID 1123); conditions: COS7 cell lysate, fluorescence, higher = more signal;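 further: z-score combines 667nm fluorescence intensity with signal-to-noise per printed compound spot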
[7] = compound binding in COS7 lysate, probe aLAP1, primary screen, cell lysate, small-molecule microarray (AID 1124); conditions: probe aLAP1, fluorescence, higher = more signal;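 further: lysate comes from COS7 cells expressing LAP1 and is applied at 0.3 µg/mL; score merges spot fluorescence near 667 nm with signal-to-noise over triplicate slides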
[8] = test system: Sam68 (KHDRBS1); experiment: Sam68 small-molecule binders, primary screen, biochemical, small-molecule microarray, 635 nm fluorescence (AID 1125); conditions: small-molecule microarray binding, higher = more signal;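 further: score merges 667 nm channel intensity with signal to noise over triplicate slides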
[9] = test system: Chordin-like protein 2 (CHRDL2); experiment: CHRDL2 small-molecule binders, primary screen, biochemical, small-molecule microarray, 635 nm fluorescence (AID 1126); conditions: small-molecule microarray binding, fluorescence 635 nm; higher = more signal;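 further: printed compound slides probed with Chrdl2 protein at 4 µg/mL for 1 h at 4 C; score merges 667 nm emission intensity with signal to noise over three replicate slides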
[10] = molecular target: Concanavalin-A (Canavalia ensiformis) (UniProt P02866); experiment: ConA small-molecule binders, primary screen, artefact control for SMM control protein annotation, biochemical, small-molecule microarray, Alexa647 label, 635 nm (AID 1127); conditions: ConA-A647 binding fluorescence, higher = more signal;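 further: z combines 667 nm emission intensity with signal-to-noise across three replicate slides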
Chain of Concanavalin-A (Canavalia ensiformis) (P02866 whole entry, looked up): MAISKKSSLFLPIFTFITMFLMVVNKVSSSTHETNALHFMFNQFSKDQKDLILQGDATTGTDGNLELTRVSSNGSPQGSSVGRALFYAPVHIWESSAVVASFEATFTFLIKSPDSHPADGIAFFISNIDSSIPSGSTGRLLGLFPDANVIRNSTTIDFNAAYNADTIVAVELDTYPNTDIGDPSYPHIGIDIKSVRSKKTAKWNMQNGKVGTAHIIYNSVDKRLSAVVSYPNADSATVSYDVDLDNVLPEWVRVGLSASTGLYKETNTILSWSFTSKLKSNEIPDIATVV

[11] = anti-His antibody binders, primary screen, artefact control for SMM control protein annotation, biochemical, small-molecule microarray, 635 nm fluorescence (AID 1128); conditions: anti-His Alexa647 antibody binding, higher = more signal;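 further: score merges feature fluorescence with signal-to-noise for each printed compound spot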
[12] = test system: Human papillomavirus type 1a E7 protein (residues 1-88); experiment: HPV1a E7 small-molecule binders, primary screen, biochemical, small-molecule microarray, residues 1-88, 635 nm (AID 1129); conditions: small-molecule microarray binding, fluorescence 635 nm; higher = more signal
[13] = molecular target: Focal adhesion kinase 1 (Homo sapiens) (UniProt Q05397); experiment: small-molecule microarray binders of FAK, primary screen, biochemical, 635/667 nm fluorescence, BSA, DTT (AID 1130); conditions: PTK2 binding, 635 nm fluorescence, higher = more signal;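 further: composite of spot emission at 667 nm and signal to noise over triplicate slides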
Chain of Focal adhesion kinase 1 (Homo sapiens) (Q05397 whole entry, looked up): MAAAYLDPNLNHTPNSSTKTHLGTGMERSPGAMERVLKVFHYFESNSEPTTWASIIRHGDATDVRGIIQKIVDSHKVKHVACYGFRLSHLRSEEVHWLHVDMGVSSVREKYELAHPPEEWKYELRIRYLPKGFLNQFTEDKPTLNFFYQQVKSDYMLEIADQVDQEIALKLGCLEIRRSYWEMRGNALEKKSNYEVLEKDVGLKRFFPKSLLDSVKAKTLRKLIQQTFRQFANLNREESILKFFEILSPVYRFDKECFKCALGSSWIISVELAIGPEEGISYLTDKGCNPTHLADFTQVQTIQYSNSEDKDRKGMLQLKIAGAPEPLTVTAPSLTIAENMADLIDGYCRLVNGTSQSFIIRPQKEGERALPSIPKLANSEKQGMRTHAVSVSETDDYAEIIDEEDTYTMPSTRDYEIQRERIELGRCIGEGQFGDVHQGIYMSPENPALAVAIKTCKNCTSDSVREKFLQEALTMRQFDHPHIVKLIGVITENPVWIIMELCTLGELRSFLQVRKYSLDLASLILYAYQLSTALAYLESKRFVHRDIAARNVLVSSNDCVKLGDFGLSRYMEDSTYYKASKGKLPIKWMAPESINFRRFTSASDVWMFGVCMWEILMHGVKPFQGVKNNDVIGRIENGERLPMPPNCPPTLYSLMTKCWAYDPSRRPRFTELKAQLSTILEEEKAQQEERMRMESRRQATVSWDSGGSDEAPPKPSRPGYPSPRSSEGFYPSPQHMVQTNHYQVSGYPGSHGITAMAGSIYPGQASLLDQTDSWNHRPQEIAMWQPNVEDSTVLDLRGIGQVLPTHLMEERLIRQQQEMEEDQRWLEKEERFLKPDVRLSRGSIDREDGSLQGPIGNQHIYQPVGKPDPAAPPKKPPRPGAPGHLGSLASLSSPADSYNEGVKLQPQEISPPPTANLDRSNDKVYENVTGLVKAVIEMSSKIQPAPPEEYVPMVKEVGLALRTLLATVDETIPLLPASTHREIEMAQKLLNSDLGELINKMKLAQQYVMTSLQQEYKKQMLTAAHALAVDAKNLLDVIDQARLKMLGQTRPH

[14] = test system: Fibrinogen (Alexa647-labelled); experiment: fibrinogen binders on compound microarrays, profiling panel, artefact control for SMM control-protein annotation, biochemical, small-molecule microarray, 635/667 nm fluorescence (AID 1131); conditions: fibrinogen-A647 binding fluorescence, higher = more signal;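 further: z-score merges 667 nm fluorescence with per-spot signal-to-noise over triplicate slides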
[15] = molecular target: Follistatin (Homo sapiens) (UniProt P19883); experiment: follistatin binders on small-molecule microarrays, primary screen, biochemical, small-molecule microarray, 635/667 nm fluorescence (AID 1132); conditions: FST binding, 635 nm fluorescence, higher = more signal
Chain of Follistatin (Homo sapiens) (P19883 whole entry, looked up): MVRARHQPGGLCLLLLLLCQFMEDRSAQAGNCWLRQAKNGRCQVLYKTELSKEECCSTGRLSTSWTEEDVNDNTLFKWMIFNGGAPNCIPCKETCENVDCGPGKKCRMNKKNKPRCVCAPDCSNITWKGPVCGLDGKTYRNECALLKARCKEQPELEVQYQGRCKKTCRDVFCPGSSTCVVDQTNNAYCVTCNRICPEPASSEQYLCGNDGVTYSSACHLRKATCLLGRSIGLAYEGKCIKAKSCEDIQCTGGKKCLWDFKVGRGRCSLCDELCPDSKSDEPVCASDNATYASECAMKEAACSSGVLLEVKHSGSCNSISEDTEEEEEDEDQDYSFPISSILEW

[16] = molecular target: Fibroblast growth factor 2 (Homo sapiens) (UniProt P09038); experiment: FGF2 binders on small-molecule microarrays, primary screen, biochemical, small-molecule microarray, 635/667 nm fluorescence (AID 1133); conditions: small-molecule microarray binding, FGF2, fluorescence 635/667; higher = more signal
Chain of Fibroblast growth factor 2 (Homo sapiens) (P09038 whole entry, looked up): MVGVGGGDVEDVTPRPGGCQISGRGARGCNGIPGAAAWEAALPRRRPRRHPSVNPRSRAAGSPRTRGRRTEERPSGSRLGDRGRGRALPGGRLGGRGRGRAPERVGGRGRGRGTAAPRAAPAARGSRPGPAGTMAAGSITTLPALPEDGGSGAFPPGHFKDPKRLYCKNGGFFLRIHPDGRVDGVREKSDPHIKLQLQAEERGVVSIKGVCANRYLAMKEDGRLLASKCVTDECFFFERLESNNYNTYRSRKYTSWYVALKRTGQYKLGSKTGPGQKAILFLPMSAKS

[17] = mitochondrial membrane potential change in A549 cells, profiling panel, cell-based, JC-1 fluorescence, basal, 24 h, 100 nL (AID 1138); conditions: higher = more signal;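 further: A549 lung adenocarcinoma cells under basal conditions with no added stimulus; test concentration not given here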
[18] = test system: Lefty1; experiment: Lefty1 binders on small-molecule microarrays, primary screen, biochemical, small-molecule microarray, 635/667 nm fluorescence (AID 1139); conditions: small-molecule microarray binding, fluorescence 635/667; higher = more signal
[19] = test system: wheat germ agglutinin (Triticum aestivum), Alexa647-labelled; experiment: wheat germ agglutinin binders on compound microarrays, profiling panel, artefact control for SMM control-protein annotation, biochemical, small-molecule microarray, 635/667 nm fluorescence (AID 1140); conditions: WGA-A647 binding, 635 nm fluorescence, higher = more signal;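 further: score merges 667 nm feature emission with signal to noise over triplicate slides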
[20] = molecular target: Luciferin 4-monooxygenase (Photinus pyralis) (UniProt P08659); experiment: firefly luciferase enzyme inhibitors, primary screen, biochemical, luminescence, purified enzyme, 2006 set (AID 1141); conditions: SteadyGlo luminescence, 30 min, higher = more signal, called active from +8 up or from −8 down;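 further: cell-free assay with purified firefly luciferase at 100 ng per well in PBS; test concentration not given here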
Chain of Luciferin 4-monooxygenase (Photinus pyralis) (P08659 whole entry, looked up): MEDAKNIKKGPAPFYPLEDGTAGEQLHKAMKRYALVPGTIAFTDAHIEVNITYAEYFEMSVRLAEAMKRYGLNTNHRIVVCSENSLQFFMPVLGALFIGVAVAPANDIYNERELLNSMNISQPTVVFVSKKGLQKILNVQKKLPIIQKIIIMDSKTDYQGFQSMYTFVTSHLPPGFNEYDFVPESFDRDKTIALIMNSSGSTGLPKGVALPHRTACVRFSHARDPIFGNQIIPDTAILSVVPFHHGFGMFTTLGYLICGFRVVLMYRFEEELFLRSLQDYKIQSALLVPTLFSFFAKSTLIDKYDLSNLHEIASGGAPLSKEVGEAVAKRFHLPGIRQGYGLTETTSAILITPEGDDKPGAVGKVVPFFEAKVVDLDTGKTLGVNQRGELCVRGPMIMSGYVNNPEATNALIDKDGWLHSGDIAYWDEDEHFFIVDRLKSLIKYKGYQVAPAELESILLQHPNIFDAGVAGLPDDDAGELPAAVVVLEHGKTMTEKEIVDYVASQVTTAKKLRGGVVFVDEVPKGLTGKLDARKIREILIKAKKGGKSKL

| SMILES | composite z-score [1] | composite Z-score [2] | composite z-score [3] | composite z-score [4] | composite z-score [5] | composite z-score [6] | composite z-score [7] | composite z-score [8] | composite z-score [9] | composite z-score [10] | composite z-score [11] | composite z-score [12] | composite z-score [13] | composite z-score [14] | composite z-score [15] | composite z-score [16] | z-score [17] | composite z-score [18] | composite z-score [19] | z-score [20] |
| --- | --- | --- | --- | --- | --- | --- | --- | --- | --- | --- | --- | --- | --- | --- | --- | --- | --- | --- | --- | --- |
| O=C1[C@H]2[C@H]3[C@H](O)[C@H](O)CC(=NOCc4ccccc4)[C@H]3CC[C@H]2C(=O)N1Cc1ccc2c(c1)OCO2 | 0.116 | -0.192 (inactive) | 0.0116 | -0.146 | -0.0448 | 1.1 | 0.148 | -0.18 | 0.408 | -0.261 | -0.169 | 0.186 | -0.175 | 0.632 | 0.214 | 0.533 | -0.626 | 0.397 | 0.492 | 1.23 (inactive) |
| CCOC(=O)NN=C1C[C@@H](O)[C@@H](O)[C@@H]2[C@@H]3C(=O)N(c4cccc(Oc5ccccc5)c4)C(=O)[C@@H]3CC[C@H]12 | 0.52 | -0.238 (inactive) | 0.0462 | -0.0753 | 0.503 | 0.858 | 0.0682 | 0.384 | 0.399 | 0.854 | 0.141 | 0.34 | 0.0494 | 0.641 | 0.519 | 0.374 | 0.471 | 0.365 | 0.01 | -0.219 (inactive) |
| CSCC[C@@H]1NC(=O)CC=C[C@@H](C)COC(=O)[C@@H](C)COC1=O | -1.1 | 0.517 (inactive) | -0.155 | -0.175 | -0.762 | -1.1 | 0.145 | -0.399 | 0.683 | -2.02 | -0.888 | -1.81 | -0.948 | -2.46 | 0.556 | 0.0867 | 1.31 | -0.0168 | -1.71 | -0.343 (inactive) |
| CC(C)=CCCC(C)=CCON=C1C[C@@H](O)[C@@H](O)[C@@H]2[C@@H]3C(=O)N(c4ccc(F)cc4F)C(=O)[C@@H]3CC[C@H]12 | 0.477 | -0.356 (inactive) | 0.164 | -0.0662 | 0.514 | 1.31 | 0.402 | 1.24 | 0.812 | 0.629 | 1.33 | 1.21 | 0.631 | 0.333 | 0.705 | 0.256 | -0.63 | 0.515 | 0.335 | 0.443 (inactive) |
| COC(=O)[C@@H]1CC[C@@H](C)[C@H](c2ccc(Br)cc2)N1 | -0.0822 | 0.644 (inactive) | -0.0111 | -0.0165 | -0.203 | 0.0852 | -0.117 | -0.8 | 0.202 | 0.0592 | 0.949 | 0.0613 | 0.867 | 0.689 | -0.177 | -0.0826 | 0.864 | -0.0352 | 0.0075 | -0.482 (inactive) |
| CCCNC(=O)OC[C@H]1O[C@H](CCON=Cc2ccc(C(=O)N3[C@H](c4ccc(C)cc4)[C@@H](C)CC[C@H]3C(=O)OC)cc2)C=C[C@@H]1Oc1ccc(OC)cc1 | 0.315 | 0.0856 (inactive) | -0.321 | -0.172 | -0.0309 | 0.526 | 0.735 | 1.08 | 0.274 | 0.279 | 1.77 | 0.838 | 0.315 | 0.88 | 0.277 | 0.666 | -0.195 | 0.58 | 0.236 | 0.407 (inactive) |
| COC(=O)CC=C[C@@H](C)[C@@H](C=NO[C@H](C)c1cn([C@@H]2COC[C@H]2O)nn1)NS(=O)(=O)c1ccc(C)cc1 | -0.129 | 0.355 (inactive) | 0.0316 | -0.0108 | -0.156 | 0.0779 | 0.219 | 0.277 | 0.877 | -0.653 | 1.41 | -0.0194 | -0.217 | 0.533 | 1.08 | 0.845 | 0.109 | 1.26 | 0.521 | 0.316 (inactive) |
| COC(=O)CC=C[C@@H](C)[C@@H](C=NO[C@@H](C)c1cn([C@H](CO)Cc2ccccc2)nn1)OC | 0.943 | -0.452 (inactive) | -0.0069 | -0.103 | -0.225 | -0.274 | 0.137 | 0.695 | 0.664 | -0.61 | 2.93 | 0.168 | -0.0296 | 0.578 | 0.293 | 0.411 | 0.269 | 0.579 | 0.084 | -2.11 (inactive) |
| CC(C)=NO[C@H](C)c1cn([C@H](CO)Cc2ccccc2)nn1 | 0.364 | -0.178 (inactive) | -0.0932 | -0.123 | 0.13 | 0.559 | -0.536 | 0.444 | -0.0691 | 1.1 | 1.28 | 0.464 | 0.548 | 0.991 | 0.139 | 0.137 | -0.34 | 0.137 | -0.026 | -1.69 (inactive) |
| O=C1C2=CC[C@H]3C(=O)N(c4cccc(Oc5ccccc5)c4)C(=O)[C@H]3[C@H]2[C@H](O)[C@@H]2O[C@H]12 | -0.0451 | -0.0708 (inactive) | 0.0179 | -0.132 | -0.146 | 0.19 | -0.0224 | 0.645 | 0.625 | 0.443 | 0.703 | 0.185 | -0.0765 | -0.156 | 0.916 | 0.425 | -0.633 | 0.755 | 0.0467 | -1.27 (inactive) |
